Screening results: PubChem, National Center for Advancing Translational Sciences (NCATS)
MARV entry inh: inhibitors of Marburg virus binding or cell entry; actives 1.8% (n = 300,000); Potency, µM (highest dose often 37.8 µM), without a hit: at the highest dose activity change, negative = inhibition, most hits filed as inhibitors; AID 540276; Marburg virus pseudotyped entry inhibition, cell reporter; calls by dose curve; tested in HEK293 cells; further: potency means the concentration at half of the fitted maximal effect
Pf growth 96h: P. falciparum growth inhibition at 96 hour, primary screen for plastid delayed-death inhibitors; Potency, µM (highest dose often 28.7 µM), for inactives: at the highest dose activity change, negative = inhibition, actives largely listed as inhibitors; actives 6.9% (n = 320,000); P. falciparum luciferase reporter growth, 96 h; further: potency means the concentration at half of the fitted maximal effect
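Plates of compound plus infected erythrocytes (2% hematocrit, 0.05% parasitemia final) incubate 96 hours, 37 C, 5% CO2. Detection reagent added; reduced luminescence from the parasites' luciferase reporter flags inhibition.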
HCV inhibitor: HCV inhibition; Huh7.5.1 HCVcc-Cre infection, luciferase reporter, 44 h; Potency, µM (highest dose often 41.8 µM), for the others: at the top dose activity change, negative = inhibition, actives largely listed as inhibitors; actives 3.4% (n = 340,000); AID 651820; further: potency means the concentration at half of the fitted maximal effect
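Seed cells (1,000/well) for 4 h; treat with compound and infect with HCVcc-Cre, moi about 0.5. Incubate 44 h, then detect luciferase activity.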
HCMV inh: inhibitors of human cytomegalovirus. HFF cells, HCMV-luciferase reporter, 72 h; stronger effect = lower value. activity change, negative = inhibition, % at 57.5 µM. actives 4.5% (n = 410,000); in the data active means activity change below about -60%; inconclusive means no clear call, values can overlap the other calls; inactive means above about -39%
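Luciferase read-out from HCMV-luciferase-infected HFFs (MOI 1 PFU/cell) 72 h post infection at 37C; compounds added after 16 h cell attachment; activity normalized between buffer-only basal and Salinomycin (10uM) inhibitor controls.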
Pf growth 48h: P. falciparum growth inhibition at 48 hours (one generation); actives 5.9% (n = 310,000); AID 504832; Potency, µM (doses to about 28.7 µM), without a hit: at the highest dose activity change, negative = inhibition, usual class: inhibitors; P. falciparum luciferase growth in erythrocytes, 48 h; further: potency means the concentration at half of the fitted maximal effect
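Parasite viability was followed by luminescence of a genomically integrated firefly luciferase. Cultures held 0.1% parasitemia at 2% hematocrit (final), incubated under 5% CO2 at 37 C.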
Lassa entry inh: blocks Lassa virus binding to or entry into cells; AID 540256; actives 1.2% (n = 300,000); Potency, µM (highest dose often 37.9 µM), for inactives: at the top dose activity change, negative = inhibition, most hits filed as inhibitors; Lassa virus pseudotype entry inhibition, cell reporter; calls by dose curve; tested in HEK293 cells; further: potency means the concentration at half of the fitted maximal effect; nearly all actives have a fitted effect of over 50% in size
Numbers without * were called inactive; ? = inconclusive; . = no result shown; ! = not active in a repeat; [ ] = remark or other dose. Compounds with a hit are over-represented: about 14% of the library has one in this group of screens. Unless noted, the call rests on the fitted dose curve; in most records, active means well fitted inhibition curve with a large enough effect; inconclusive means small, poorly fitted or top-dose-only effect, or another doubt; inactive means no such curve, though single readings can be large or run the other way. On the % scale 0 is the no-effect control and ±100 the full control effect.

SMILES | MARV entry inh | Pf growth 96h | HCV inhibitor | HCMV inh | Pf growth 48h | Lassa entry inh
CCCCn1c(N)c(N(Cc2ccccc2OC)C(=O)c2sccc2C)c(=O)[nH]c1=O | -12% | -13% | 0%[8.37 µM] | -25 | -13% | -4%
N#CC1C=Cc2c(ccc3ccccc23)N1C(=O)c1ccccc1 (stereo not drawn) | ? | . | -50% | -83* | . | ?
COCCNC(=O)Cn1c(-c2cccs2)cc2cc(Cl)ccc21 | . | . | . | -4 | . | -2%[46.1 µM]
CCS(=O)(=O)c1oc(-c2ccc(F)cc2)nc1S(=O)(=O)c1ccccc1 | ? | . | . | -99* | . | ?
Cc1ccccc1CN1C(=O)Nc2ccccc2C(=O)N1C(C)(C)C | ? | . | 4% | -38 | -5% | 5%
COc1ccc(Nc2ccnc3ccccc23)cc1 | ? | ? | ? | ? | 12µM* | -4%
Cc1ccc2oc(=O)c3cnn(CC(=O)NC4CCN(Cc5ccccc5)CC4)c3c2c1 | . | 2.3µM* | -14% | 1 | . | .
NC(=O)NC(=O)COC(=O)c1ccc2noc(-c3ccccc3)c2c1 | -8%[46.1 µM] | 11% | -11% | 55 | 11% | -2%[46.1 µM]
CCOc1cccc(Nc2cc3n(c(=O)n2)CCc2cc(OC)c(OC)cc2-3)c1 | -2% | 3.7µM* | 5% | 22 | ? | 0%
COc1cccc(NC(=O)c2ccc(-n3cnnn3)cc2)c1 | 15%[46.1 µM] | 4.1µM* | -25% | ? | 18% | -2%
Cc1ccc(-n2nc3c(=O)n(CCCC(=O)NCc4ccc(C)o4)nc(C)c3c2C)cc1 | . | ? | -29% | ? | 10µM* | .
COc1cc(S(=O)(=O)N(Cc2ccccc2)CC2CCCO2)ccc1-n1cnnn1 (stereo not drawn) | -2%[46.1 µM] | -2% | -1% | -7 | -9% | ?
COc1ccc([C@@H]2[C@@H]3C(=O)N(C(C)(C)C)C(=O)[C@@H]3[C@]3(CC(C)C)C(=O)N(c4cccc(Br)c4)C(=O)N23)cc1 | . | 3.7µM* | -9% | -9 | ? | .
COc1ccc(/C(N)=N/OC(=O)c2c(-c3ccccc3Cl)noc2C)cc1OC | ? | -7% | 13µM* | -79* | ? | ?
COc1ccc(C(=O)COC(=O)c2ccccc2C(=O)N(C)c2ccccc2)c(OC)c1 | ? | 0% | ? | 3 | ? | -30%
CC(C)n1c(SCc2ccc(Cl)cc2)nc2c1c(=O)[nH]c(=O)n2C | -8%[46.1 µM] | 12µM* | -8% | 53 | . | ?
CCC(C)(C)n1nnnc1C(c1cccnc1)N1CCC(Cc2ccccc2)CC1 (stereo not drawn) | ? | ? | 7% | -8 | 11% | ?
COc1ccc(CN2C(=O)C(Cc3ccccc3)Nc3ncnc(N4CCCCC4)c32)cc1 (stereo not drawn) | . | 12µM* | -28% | . | 5.2µM* | .
CC(=O)OCC1=C(C(=O)O)N2C(=O)[C@@H](NC(=O)Cc3cccs3)[C@H]2SC1 | ? | -9% | 0.56µM*! | 0 | -13% | -4%
O=C(Nc1cccc(F)c1)c1c(F)c(F)c(F)c(F)c1F | -52% | . | ? | -4 | 13µM* | -21%
Cc1ccc(-c2cc(C(=O)N(Cc3ccc(C(C)(C)C)cc3)Cc3ccco3)no2)cc1 | -25%[46.1 µM] | . | . | 46 | . | 5%[46.1 µM]
CN(C)c1ccc(NC2=C(Cl)C(=O)c3ccccc3C2=O)cc1 | ? | 18% | 10µM* | -97* | 134% | ?
Cc1cc2c(cc1S(=O)(=O)N(C)CC(=O)Nc1ccc(C#N)cc1)OCC(=O)N2 | . | . | . | -17 | . | -1%[46.1 µM]
CCN(CC)S(=O)(=O)c1cccc(C(=O)Nc2cc3oc4ccccc4c3cc2OC)c1 | ? | ? | ? | -37 | -23% | ?
Cc1cccc(C)c1NC(=O)COC(=O)c1ccc2[nH]c3c(c2c1)CCCC3 | . | -1% | -27% | ? | -5% | .
SMILES | MARV entry inh | Pf growth 96h | HCV inhibitor | HCMV inh | Pf growth 48h | Lassa entry inh
O=[N+]([O-])c1cc(C(F)(F)F)ccc1N1CCN(CCO)CC1 | 17%[46.1 µM] | -17% | -6% | 6 | 5% | .
CC(C)CCn1c(Sc2nc3ccccc3o2)nc2c1c(=O)[nH]c(=O)n2C | ? | -29% | ? | -78* | ? | -19%
Cc1ccccc1C(=O)N(Cc1nc(-c2ccc(Cl)cc2)no1)C(C)C | -27%[46.1 µM] | . | . | ? | . | ?
CCCCn1c(N)c(N(CCOC)C(=O)C(C)Oc2ccc(Cl)cc2)c(=O)[nH]c1=O (stereo not drawn) | 22% | -25% | 31% | 8 | ? | 0%[46.1 µM]
COc1ccccc1NCCC(=O)OCC(=O)NC1CC1 | . | 1% | 1% | -83* | 16% | .
CN(c1ccc(C(=O)N2CCN(Cc3ccccc3)CC2)cc1)S(=O)(=O)c1ccc(Cl)cc1 | ? | -14% | 10µM* | -63* | ? | -11%[46.1 µM]
COc1ccc(CNc2ncnc3c2c(-c2ccccc2)cn3-c2cccc(C)c2)cc1 | . | . | . | ? | . | 1%[46.1 µM]
COc1cc(Cl)c(C)cc1NC(=O)CSc1nc2c(c(=O)[nH]1)CCCC2 | -1%[46.1 µM] | . | . | -7 | . | -7%[46.1 µM]
CCCCn1nnc(NC(=O)c2ccc(-c3ccccc3[N+](=O)[O-])o2)n1 | . | 8.3µM* | ? | -35 | -14% | .
Cc1ccc2c(c1)nnn2C1CCN(S(=O)(=O)c2ccc(C(=O)N3C(C)CCCC3C)cc2)CC1 (stereo not drawn) | 7.9µM* | ? | 6.3µM* | -73* | ? | ?
Cc1c(Cl)cccc1-c1ccc(/C=N/n2cnnc2)o1 | 5% | 8.3µM* | 6% | -5 | . | 1%
CN(C)C(=O)Oc1ccc(OCc2nc3ccccc3[nH]2)cc1 | ? | 120% | -30% | 32 | 104% | 9.2µM*
CCOc1cc(NS(=O)(=O)CC)c(OCC)cc1NC(=O)c1ccco1 | ? | . | ? | -77* | ? | 1%
CCN(CC)C(=O)Cn1cc(SCC(=O)Nc2cc(OC)ccc2OC)c2ccccc21 | . | . | . | -20 | . | -5%[46.1 µM]
O=C(COc1nsnc1N1CCOCC1)Nc1ccc([N+](=O)[O-])cc1 | ? | -22% | -24% | 56 | 5.2µM* | 10%[46.1 µM]
CCn1c2ccccc2c2cc(N)ccc21 | -2% | 12µM* | -21% | -34 | ? | 9%
COCCN(C(=O)c1cccc(N2C(=O)CCC2=O)c1)c1nc(-c2ccc([N+](=O)[O-])cc2)cs1 | -16% | 2% | ? | -39 | ? | ?
COc1ccc(NC(=O)c2cc(-c3ccccn3)nc3c(C)cc(C)cc23)c(C)c1 | -3% | -23% | ? | -23 | ? | 7%
Cc1cc(C)n(-c2ccc(NC(=O)C3CCCCN3Cc3cccc4c3OCO4)cc2)n1 (stereo not drawn) | ? | 17% | ? | -20 | 20% | 1%
CC1(C)C=Cc2c(c3c(c4c(=O)c(-c5ccc(O)cc5)coc24)OC(C)(C)CC3)O1 | . | 9.3µM* | -60% | -20 | ? | .
C[C@H]1CN([C@@H](C)CO)C(=O)CCCn2nncc2CO[C@@H]1CN(C)C(=O)Nc1ccccc1F | . | . | . | -12 | . | .
CCOC(=O)c1sc(=S)n(-c2ccc(Cl)cc2)c1C | -1% | ? | -9% | -32 | 5.2µM* | 1%
CCCCn1c(O)c(C=NC2CC3CCC2(C)C3(C)C)c(=O)[nH]c1=O (stereo not drawn) | ? | ? | -7% | 121 | 10µM* | -8%
CC1CCN(C(=O)c2c(NC(=O)c3ccccc3F)sc3c2CCC(C(C)(C)C)C3)CC1 (stereo not drawn) | -1%[46.1 µM] | . | . | -9 | . | 3%[46.1 µM]
CCOC(=O)CCCCC(=O)c1[nH]c(=O)[nH]c1Cn1ccnc1 | 7% | . | 14% | 32 | 0.47µM* | 8%
